In PubChem BioAssay AID720594 (Broad Institute, 2013):
Entries with a potency or affinity are not part of this list. Activity calls are given as the source filed them.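 Rule for the calls: active = falling ATP light signal with a fitted half-maximal concentration at most twice the highest valid tested dose; inconclusive = flat fit with moderate signal loss, or poor fit; inactive = the rest.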

Assay: HepG2 hepatoma cell cytotoxicity, dose response, cytotoxicity control, CellTiter-Glo luminescence, dry powder, set 3 (AID 720594)
Conditions: HepG2 viability, ATP luminescence, 72 h; series mostly up to 26 µM
For `CC1CCN(S(=O)(=O)c2ccc(C(=O)Nc3nnc(-c4ccno4)o3)cc2)CC1`, the outcome was “inactive”.
With `Cc1ccc(C(=O)Nc2nc(-c3ccccn3)cs2)cc1S(=O)(=O)N1CCOCC1` the outcome was “inactive”.
In the case of `O=C(Cc1ccccc1)NC(c1ccco1)c1ccc2cccnc2c1O` (stereo not drawn), the outcome is reported as “inactive”.
With `Cc1nnc(NC(=O)c2ccc(S(=O)(=O)N3CCCCC3)cc2)o1` the outcome was “inactive”.
For `O=C(Nc1nnc(C2=COCCO2)o1)c1ccc(S(=O)(=O)N2CCCCC2)cc1`, the outcome was “inactive”.
With `Cc1ccc(S(=O)(=O)CCc2nnc(NC(=O)c3ccccc3)s2)cc1` the outcome was “inactive”.
For `CC1CCN(S(=O)(=O)c2ccc(C(=O)Nc3nnc(-c4ccco4)o3)cc2)CC1`, the outcome was “inactive”.
With `Cc1ccc(C(=O)Nc2nc(-c3ccccc3)cs2)o1` the outcome was “inactive”.
With `CC(C)Cc1nnc(NC(=O)c2cccc(S(=O)(=O)N3CCOCC3)c2)s1` the outcome was “inactive”.
With `O=C(CSc1ccc(-c2ccccn2)nn1)Nc1ccccc1` the outcome was “inactive”.
In the case of `O=C(CSc1ccc(-c2ccccn2)nn1)N1CCCC1`, the outcome is reported as “inactive”.
With `O=C(Nc1nc(-c2ccccn2)cs1)c1ccc(S(=O)(=O)N2CCOCC2)cc1` the outcome was “inactive”.
In the case of `COC(=O)c1ccc(NC(=O)CSc2ccc(-c3ccccn3)nn2)cc1`, the outcome is reported as “inactive”.
With `CC1CC(C)CN(S(=O)(=O)c2ccc(C(=O)Nc3nnc(C4=COCCO4)o3)cc2)C1` (stereo not drawn) the outcome was “inactive”.
In the case of `COC(=O)Cc1cc(=O)n(-c2nc3ccccc3[nH]2)[nH]1`, the outcome is reported as “inactive”.
With `O=C(Nc1nc(-c2ccncc2)cs1)c1ccco1` the outcome was “inactive”.
In the case of `O=C(CSc1ccc(-c2ccccn2)nn1)NC1CCCCC1`, the outcome is reported as “inactive”.
For `CCc1cc2c(=O)[nH]c(-c3ccccn3)nc2s1`, the outcome was “inactive”.
In the case of `CC1CCN(S(=O)(=O)c2ccc(C(=O)Nc3nnc(C4CC4)o3)cc2)CC1`, the outcome is reported as “inactive”.
In the case of `FC(F)(F)c1cc(-c2nn[nH]n2)cc(C(F)(F)F)c1`, the outcome is reported as “inactive”.
In the case of `O=C(Nc1nnc(-c2ccc(F)cc2)o1)c1ccc(S(=O)(=O)N2CCCCC2)cc1`, the outcome is reported as “inactive”.
In the case of `CC1CCN(S(=O)(=O)c2ccc(C(=O)Nc3nnc(-c4ccccn4)o3)cc2)CC1`, the outcome is reported as “inactive”.
With `CC(C)CC(=O)NC(c1cccs1)c1ccc2cccnc2c1O` (stereo not drawn) the outcome was “inactive”.
For `O=C(Nc1nc(-c2ccncc2)cs1)c1cccc(S(=O)(=O)N2CCOCC2)c1`, the outcome was “inactive”.
For `O=C(CSc1ccc(-c2ccccn2)nn1)Nc1nccs1`, the outcome was “inactive”.
With `Cc1ccc(C(=O)Nc2nc(-c3ccccn3)cs2)o1` the outcome was “inactive”.
With `Nc1nc(-c2ccccn2)nc(N)c1Cc1ccc(Cl)cc1Cl` the outcome was “inactive”.
For `Cc1cccc(NC(=O)CSc2ccc(-c3ccccn3)nn2)c1C`, the outcome was “inactive”.
For `c1ccc(-c2nc(-c3ccncc3)n[nH]2)nc1`, the outcome was “inactive”.
For `Cc1c(C(=O)N(C)C)sc2nc(-c3ccccn3)[nH]c(=O)c12`, the outcome was “inactive”.
With `O=C(Nc1nc(-c2ccccn2)cs1)c1ccco1` the outcome was “inactive”.
In the case of `CCCCC(=O)NC(c1ccco1)c1ccc2cccnc2c1O` (stereo not drawn), the outcome is reported as “inactive”.
With `O=C(CSc1n[nH]c(-c2ccccn2)n1)Nc1ccc(Cl)cc1` the outcome was “inactive”.
